# About 4,400 (1.3%) of roughly 330,000 compounds were called active. The full list was thinned out, with actives kept by preference. Values without a mark were called inactive.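 The calls were made as follows: active = growth inhibition of the mutant yeast at or above 50%; inactive = the rest.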
# Test: growth inhibition of tim23-1 ts yeast – luminescence, uHTS, primary screen (AID 463212);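 also: temperature-sensitive mutant grown at 25 °C; plate controls were DMSO-treated mutant yeast for no effect and medium wells lacking yeast for full effect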
# Conditions: S. cerevisiae tim23-1 growth, BacTiter-Glo luminescence, 24 h; at 20 µM; active compounds read high
row,Compound,inhibition
1,Cc1ccc(C(=O)/C=C/c2c(C)nn(-c3ccccc3)c2Cl)cc1,36.5%
2,COc1ccc(CN(C)C(C)C(=O)NC2CCCc3ccccc32)cc1 (stereo not drawn),24.3%
3,Cc1cc(C)nc(NC2=NCC(=O)N2c2ccc(Cl)cc2)n1,-5.7%
4,CC(=O)c1ccc(S(=O)(=O)NCCC(=O)N2CCN(c3ccccn3)CC2)cc1,12.9%
5,COc1ccc(Nc2nc(N)nc(CSC(=S)N3CCC(C)CC3)n2)cc1,50%
6,O=C(CNC(=O)c1ccc(-c2ccccc2)cc1)OCc1ccc(Cl)cc1,-7.6%
7,COc1ccc(C(=O)Nc2ccccc2C(=O)N2CCN(c3ccccc3)CC2)cc1,35.2%
8,C#CCN1C(=O)C(O)(CC(=O)c2cc(OC)ccc2OC)c2ccccc21 (stereo not drawn),30%
9,CC1CCCC(C)N1C(=O)CN1CCN(c2nc(-c3ccc(F)cc3)cs2)CC1 (stereo not drawn),52.8% (active)
10,O=C(Nc1cc(-c2ccccc2)nn1-c1ccccc1F)c1ccc([N+](=O)[O-])cc1,18.1%
11,CCOC(=O)Cc1cc(=O)[nH]c(/N=C(\N)Nc2ccc(OC)cc2)n1,-4.74%
12,O=C(Cc1ccccc1)NCC1OCCc2ccccc21 (stereo not drawn),4.02%
13,CN(CCC1CCOCC1)C(=O)CC1C(=O)NCCN1Cc1cccc(F)c1 (stereo not drawn),-8.17%
14,O=C(COC(=O)C1CCCCC1)Nc1ccc([N+](=O)[O-])cc1,2.5%
15,CCCCCCc1cc2cc(-c3nnc(-c4ccccc4)o3)c(=O)oc2cc1O,7.67%
16,Cc1cccc(-[n+]2c(-c3cccc(Br)c3)[nH]c3nc4ccccc4nc32)c1,22.7%
17,CC(=O)Oc1ccc(N(C(C)=O)S(=O)(=O)c2ccc3ccccc3c2)cc1Br,59.3% (active)
18,CN(C)C(=O)c1cc(Br)ccc1Cl,-8.05%
19,Cc1cccc(/C(N)=N/OC(=O)c2ccccc2Cl)c1,72.9% (active)
20,CC(C)CC(=O)N1CCN(Cc2ccccc2Br)CC1,1.68%
21,COCCNC(=O)/C(C#N)=C/c1cccc(OCc2ccccc2)c1,68.2% (active)
22,COc1cc(SC)ccc1C(=O)Nc1nc(C)cs1,51.1% (active)
23,CCCc1cc(C(=O)Nc2ccc(Cl)cn2)cs1,33%
24,COc1cc(/C=C2/C(=O)ON=C2C)ccc1OCc1cccc(F)c1,52.2% (active)

row,Compound,inhibition
1,OCCN1CCN(c2nnc(-c3ccccc3)c3ccccc23)CC1,-13.1%
2,O=C1CN(c2nc(-c3ccccc3)c3cc(Br)ccc3n2)c2ccccc2N1,4.72%
3,O=C(CC1CCCCC1)NCc1ccccc1,14.8%
4,CC(C)c1ccc(S(=O)(=O)NC2CCCC2)cc1,23.4%
5,CC(=O)NC(Cc1ccccc1)C(=O)NC1CCN(c2ncccc2[N+](=O)[O-])CC1 (stereo not drawn),10.9%
6,COC(=O)c1ccc2ccccc2c1OC1OC(CO)C(O)C(O)C1NC(C)=O (stereo not drawn),2.47%
7,O=C1OC(c2ccc(Cl)cc2)=N/C1=C\c1cccnc1,40.9%
8,CC(C)S(=O)(=O)c1csc(NC(=O)Nc2ccc(Cl)cc2)c1Cl,22.2%
9,COc1ccc2nc3n(c(=O)c2c1)-c1cc(C)ccc1C(=O)NC3Cc1ccc(O)cc1 (stereo not drawn),-6.13%
10,COc1cccc(CNC(=O)C2CCCN(S(=O)(=O)N3CC(C)CC(C)C3)C2)c1 (stereo not drawn),27.8%
11,O=c1oc(-c2ccccc2NS(=O)(=O)c2ccc(Cl)cc2)nc2ccccc12,59.8% (active)
12,CC1=NN(C(N)=S)C(=O)C1N=Nc1cc(Cl)ccc1Cl (stereo not drawn),36.9%
13,COC(C[C@@H]1O[C@@H]1C(=O)[C@H](C)OCc1ccccc1)OC,-16.7%
14,S=C(Nc1ccc(Br)cc1)NC1CCN(Cc2ccccc2)CC1,3.13%
15,O=c1nc2s/c(=C\c3ccco3)c(=O)n2nc1Cc1ccccc1,65.5% (active)
16,COc1cc2ccccc2cc1C(=O)N1CCOCC1,22.5%
17,CCN(CC)CC(=O)Nc1sc2c(c1C(=O)c1ccccc1C)CCC2,32.5%
18,CCc1ccc(NC(=O)CS(=O)CC(=O)N2CCN(c3ccccc3F)CC2)cc1 (stereo not drawn),-23.1%
19,NS(=O)(=O)c1ccc(CCNC(=O)NC2CCCCC2)cc1,8.17%
20,CCN(CC(=O)Nc1ccc(OC)cc1)C(=O)CSCc1ccc(C)cc1,25%
21,CC1CCC2(CC1)NC(=O)N(Cc1nnc(-c3cccs3)o1)C2=O (stereo not drawn),8.03%
22,O=C(NCCc1ccc(F)cc1)c1ccc(S(=O)(=O)N2CCCCC2)cc1,53.6% (active)
23,Cc1ccc(S(=O)(=O)N2CC(O)C[C@H]2C(=O)OCC(=O)Nc2ccc(N3CCOCC3)cc2)cc1C (stereo partly drawn),4.11%
24,COc1ccc(N2C(=O)CC(Sc3n[nH]c(-c4ccc(C)cc4)n3)C2=O)cc1 (stereo not drawn),28.8%

row,Compound,inhibition
1,Cc1ccc(NC(=O)Cn2c(=O)n(CCC(=O)NC3CCN(Cc4ccccc4)CC3)c(=O)c3ccccc32)cc1,-1.05%
2,Cc1cccc(-c2nc3ccccc3c(=O)n2NC(=O)Cc2ccc(Cl)cc2)c1,23.4%
3,CCOc1ccc(C(C)NC(=O)CN2C(=O)NC3(CCCCC3)C2=O)cc1OCC (stereo not drawn),7.68%
4,O=C(O)c1ccc(N/N=C/c2cn(-c3ccccc3)nc2-c2cccs2)cc1,40.4%
5,O=C(N/N=C/c1cccc(OCc2ccccc2)c1)c1ccc(Br)o1,47.5%
6,Cc1ccc(C(C(=O)NCC2CCCO2)N(C(=O)c2snc(C(N)=O)c2N)c2ccc(C(C)C)cc2)o1 (stereo not drawn),32.2%
7,O=C(Nc1ccc(NC(=O)c2cccs2)cn1)c1ccco1,17.2%
8,CN1CN(C)c2ccc([N+](=O)[O-])c3cccc1c23,9.47%
9,Cc1cc(C(=O)COc2ccccc2[N+](=O)[O-])c(C)n1-c1cccc(S(=O)(=O)N2CCOCC2)c1,7.4%
10,C=CCn1nc(-c2ccccc2)c2c(C)onc2c1=O,6.39%
11,COc1ccc(C(=O)Nc2ccccc2C(=O)N/N=C/c2ccccc2OC)cc1,78.3% (active)
12,Cc1cccc(N2CCN(C(=O)/C=C/c3ccco3)CC2)c1C,38.9%
13,COc1cc(/C=C2/C(=O)ON=C2C)ccc1OCc1ccccc1F,66.9% (active)
14,CC(Oc1ccc2c(-c3ccccc3)cc(=O)oc2c1)C(=O)NC(Cc1c[nH]c2ccccc12)C(=O)O (stereo not drawn),21%
15,CCCCC(CC)CNC(=O)CCCCn1c(=O)[nH]c2ccsc2c1=O (stereo not drawn),-5.06%
16,Cc1ccc(NS(=O)(=O)c2ccc3c(c2)oc(=O)n3C)c(C)c1,21.8%
17,COc1ccc2[nH]c(C(=O)N/N=C/c3cc(OC)c(OC)c(OC)c3)cc2c1,20.6%
18,CCC(=O)N1CCN(c2ccccc2NC(=O)COc2cccc(C)c2C)CC1,13.7%
19,Cc1cccc(C)c1NC(=O)CSc1nnc(-c2ccccc2)n1Cc1ccc2c(c1)OCO2,3.97%
20,O=C(N/N=C/c1cccc2cccnc12)[C@H]1C[C@@H]1c1ccccc1,18.6%
21,CCOC(=O)c1c(NC(=O)CCl)sc(C(=O)N(CC)CC)c1C,5.96%
22,COc1cccc(C2=CC(=O)C[C@H](c3ccc(OC)c(OC)c3)C2)c1,29%
23,CCC1(CC)NC(=O)N(Cc2nc3ccccc3s2)C1=O,21.9%
24,O=C(Nc1ccc2oc(-c3ccccc3F)nc2c1)c1ccco1,57.8% (active)

row,Compound,inhibition
1,N/C(=N\OC(=O)CCc1ccccc1)c1ccc(Cl)cc1,73.6% (active)
2,CCCn1c(=O)c(C(=O)Nc2cc(C)ccn2)c(O)c2ccccc21,13.4%
3,COc1ccccc1NS(=O)(=O)c1ccc(C)c(C(=O)NNC(=O)c2csc(N3CCOCC3)n2)c1,-7.58%
4,O=C(CC(O)(C(F)(F)F)C(F)(F)F)Nc1ccc(Cl)c(Cl)c1,90.6% (active)
5,CC(=O)NC1CCN(CC(=O)Nc2nccs2)CC1,8.15%
6,COc1ccc([N+](=O)[O-])cc1C1NN=C(c2cccc3ccccc23)S1 (stereo not drawn),0.511%
7,Cc1cccc(OCC(=O)Nc2ccc(NC(=O)c3ccco3)c(C)c2)c1,22%
8,CCN(CC(=O)Nc1ccc(OC)cc1)C(=O)c1ccc(=O)n(Cc2ccccc2)n1,7.12%
9,COc1ccc(C(=O)NC(=S)NC2CCCCC2)cc1,63.3% (active)
10,NS(=O)(=O)c1ccc(NC(=S)NC(=O)c2cccc(Br)c2)cc1,28.3%
11,Cn1nc(C(F)(F)F)cc1C(=O)O,-3.37%
12,CCc1cccc(NC(=O)CCCN2C(=O)C(c3ccccc3)Oc3cccnc32)c1 (stereo not drawn),35.3%
13,Cc1ccc(C(=O)Nc2ccc(NC(=O)c3cccs3)cc2)c(C)c1,11.9%
14,COc1cccc(N2C(=O)CN(Cc3ccccc3)C2=S)c1,44.3%
15,CC1CCCCC1NC(=O)C1CCCN1S(=O)(=O)c1cccc2nsnc12 (stereo not drawn),6.89%
16,CCCOc1ccc(/C(O)=C2/C(=O)C(=O)N(CCN(C)C)C2c2ccc(OC)c(OC)c2)cc1 (stereo not drawn),3.19%
17,Cc1ccccc1NC(=S)NNC(=O)c1cccc(Br)c1,14.7%
18,CC1CC2=C(CC1/C=N/NC(N)=S)C(C)(C)CCC2 (stereo not drawn),50.5% (active)
19,COc1cc2c(cc1OC)C(/C=C/c1ccco1)=NCC2,-9.38%
20,Cc1ccc(C(=O)NCC(=O)NCc2cc(=O)n(C)c(=O)n2C)cc1,16.1%
21,Cc1[nH][nH]c(=O)c1C(c1ccc(-c2ccc(Cl)cc2)o1)c1c(C)[nH][nH]c1=O,84.6% (active)

# Reference: PubChem BioAssay AID463212 (Sanford-Burnham Center for Chemical Genomics, 2010)
